# Mot1-301 SUMO: yeast Mot1-301 growth rescue at high temperature, primary screen, SUMOylation pathway inhibitor project, S. cerevisiae, ATP luminescence, 38.5C; 320,000 compounds, 1% hits; AID 2716, 2010; growth rescue, % at 18.8 µM; S. cerevisiae Mot1-301 growth rescue; percent above DMSO median, 100 means doubled;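 active = every valid replicate shows activation above 250% relative to neutral control wells; inactive = the rest, any valid replicate at or below 250%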
# HGIII-sPLA2 inh: human group III sPLA2 inhibitors, primary screen, biochemical, QFRET, BODIPY PC-A2 liposome substrate | QFRET BODIPY PC-A2 liposome hydrolysis, fluorescence | inhibition, % at 12.2 µM | 370,000 compounds, 0.56% hits | AID 743126, 2013;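 active = inhibition above mean plus 3 SD of compounds lying within the high and low control bounds, cut at about 19% in these data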
# Target sequence (Q9NZ20 whole entry, looked up): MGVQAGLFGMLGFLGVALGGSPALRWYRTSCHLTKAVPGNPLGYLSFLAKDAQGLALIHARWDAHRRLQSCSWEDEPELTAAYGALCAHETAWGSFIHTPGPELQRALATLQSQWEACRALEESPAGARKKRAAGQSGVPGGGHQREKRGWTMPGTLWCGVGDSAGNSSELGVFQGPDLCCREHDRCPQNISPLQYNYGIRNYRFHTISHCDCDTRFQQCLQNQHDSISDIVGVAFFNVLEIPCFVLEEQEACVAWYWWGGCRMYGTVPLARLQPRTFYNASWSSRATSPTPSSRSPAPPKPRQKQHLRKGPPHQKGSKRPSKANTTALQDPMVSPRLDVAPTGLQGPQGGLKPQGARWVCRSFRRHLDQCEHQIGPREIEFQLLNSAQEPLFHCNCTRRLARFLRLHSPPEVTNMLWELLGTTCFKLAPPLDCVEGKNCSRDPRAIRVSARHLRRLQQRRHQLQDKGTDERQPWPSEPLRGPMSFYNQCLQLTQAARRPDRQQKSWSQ
# SKN-1 inh: suppressors of acrylamide-induced Pgst-4::GFP reporter in worms, primary screen, SKN-1 inhibitor project, whole organism, uHTS, GFP/RFP fluorescence ratio, strain VP596 | 360,000 compounds, 0.49% hits | C. elegans VP596 Pgst-4::GFP/RFP ratio, 24 h | inhibition, % at 21.8 µM;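 active = interference check ratio from 0.5 to 1.5 plus GFP to RFP signal ratio inhibition reaching or exceeding a fixed threshold, cut at about 30% in these data, passing the limit was not always enough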
# Efflux pump mplx: inhibitors of Candida efflux pumps in yeast, primary screen, S. cerevisiae, Nile Red, multiplex. 330,000 compounds, 0.44% hits. AID 485275, 2010. inhibition, % at 10 µM. S. cerevisiae Candida pump triplex;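 active = plate passing quality check with inhibition over a set limit, or well fluorescence over plate mean plus 4 SD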;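 note: Nile Red retained in pooled yeast measured as flow cytometry median fluorescence; higher means more Nile Red kept so more efflux inhibition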
# Yeast cmpd fluor: counter-screen for efflux pump inhibitors: compound fluorescence. shares compounds with Efflux pump mplx. 1,700 compounds, 4% hits. fluorescence ratio to DMSO, % at 10 µM. S. cerevisiae AD/pABC3, flow cytometry;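 active = fluorescence ratio to DMSO above its plate's cutoff, the plate mean ratio plus 5 SD, cut at about 210% in these data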;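 note: unstained yeast with no Nile Red so the signal is compound autofluorescence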
# Mdr1 pump inh: inhibitors of Candida albicans Mdr1 efflux, confirmation, flow cytometry, singleplex, Cherry Pick1 set | shares compounds with Efflux pump mplx | S. cerevisiae AD/CaMDR1, Nile Red efflux | inhibition, % at 10 µM | 1,700 compounds, 1% hits | AID 588518, 2011; in the data active = inhibition above about 26%;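 note: higher means more Nile Red retained so more efflux inhibition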
# CaCdr2 efflux inh: inhibitors of Candida albicans Cdr2 efflux pump, confirmation, S. cerevisiae AD/CaCDR2, flow cytometry, cherry pick 1, singleplex. Nile Red retention ratio vs DMSO, % at 10 µM. shares compounds with Efflux pump mplx. 1,700 compounds, 4% hits. AID 588520, 2011. Nile Red retention; in the data active = Nile Red retention ratio vs DMSO above about 190%;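 note: higher ratio means more blocking of Cdr2 efflux of the dye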
# CaCdr1 efflux inh: inhibitors of Candida albicans Cdr1 efflux pump, confirmation, S. cerevisiae AD/CaCDR1, flow cytometry, cherry pick 1, singleplex; 1,700 compounds, 1% hits; AID 588522, 2011; Nile Red efflux; inhibition, % at 10 µM; shares compounds with Efflux pump mplx;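 active = inhibition above the screen-wide mean plus twice its standard deviation, cut at about 32% in these data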
# Hits are given with their value; 0 = inactive; - = not tested or not shown. In the library only some 2.2% were active in any assay of this set; here they are far more common.
SMILES,Mot1-301 SUMO,HGIII-sPLA2 inh,SKN-1 inh,Efflux pump mplx,Yeast cmpd fluor,Mdr1 pump inh,CaCdr2 efflux inh,CaCdr1 efflux inh
COC(=O)[C@H](C)NC(=O)C(Cc1ccc2c(c1)OCO2)NC(C)=O (some centres not stated),-,0,-,-,-,-,-,-
Cc1ccc(NC(=O)COC(=O)c2cc(Cl)ccc2Cl)c(Br)c1,0,0,0,1.3,0,0,0,0
CCOc1ccccc1-n1nnnc1SCC(=O)NCc1ccco1,0,0,0,0,-,-,-,-
O=C(O)c1c2c(nc3ccccc13)/C(=C/c1cccc([N+](=O)[O-])c1)CCC2,0,0,0,0,-,-,-,-
COc1ccc(C(=O)NC2CCCc3c2cnn3-c2ccccc2F)o1 (configuration not stated),0,0,0,0,0,0,0,0
Oc1ccc(Br)cc1C=Nc1ccc2c3c(cccc13)CC2,0,0,0,3.1,0,0,0,0
O=C(COc1ccc(F)cc1)Nc1nnc(C2CC2)s1,0,0,0,0,0,0,0,0
CCOC(=O)N1CCN(C(=O)C[C@@H]2C(=O)N(Cc3ccc(OC)cc3)/C3=C/CCCCC[C@@]32C(=O)OCC)CC1,-,0,-,-,-,-,-,-
O=C(Nc1ccc(C2=NCCN2)cc1)c1ccc(C(=O)Nc2ccc(C3=NCCN3)cc2)c([N+](=O)[O-])c1,0,0,0,1.1,0,0,0,0
Cn1c(Cc2ccccc2)nnc1SCC(=O)Nc1ccc(N2CCOCC2)cc1,0,0,0,1.3,0,0,0,0
CCC(=O)N1CCN(c2ccc(Cl)cc2NC(=O)c2ccc3c(c2)OCCO3)CC1,0,0,0,0.8,0,0,0,0
N#C/C(=C/c1ccc(Br)s1)C(=O)NCCc1c[nH]c2ccccc12,0,0,0,5.5,0,0,0,0
CCN(C(=O)CSc1nnc(-c2ccc(C)cc2)n1N)c1c(N)n(Cc2ccccc2)c(=O)[nH]c1=O,-,0,0,-,-,-,-,-
COCCNC(=O)Cn1nc(-c2ccccc2F)ccc1=O,-,0,0,-,-,-,-,-
COc1cccc(NC(=O)c2ccc3c(c2)CCCC3)c1,0,0,0,52,0,0,0,0
COCc1cc(N2CCOCC2)nc(-c2ccccc2)n1,0,0,0,0,-,-,-,-
COc1cccc(CNC(=O)[C@@H]2CCCN2C(=O)[C@H]2CCCCN2C(=O)c2ccccc2C)c1,-,0,0,-,-,-,-,-
CCOC(=O)C1=C(C)Nc2sc(C(=O)c3ccc(OC)cc3)c(N)c2C1c1ccc(C(=O)OC)cc1 (configuration not stated),0,0,0,11,0,0,0,0
CC(C)[C@H](NS(=O)(=O)c1ccc2c(c1)OCCO2)C(=O)OCC(=O)Nc1cccc(Cl)c1Cl,0,0,0,16,0,0,0,0
CC(C)(C)c1ccc(-n2ncc3c2CCCC3NC(=O)c2cnccn2)cc1 (configuration not stated),0,0,0,0.5,0,0,0,0
COc1cc(CNC(C)(C)CO)cc(Br)c1OCc1ccc(Cl)cc1,0,0,55,6.4,0,0,0,0
CCOc1ccc(CCNC(=O)Cc2ccc(NC3=NC4CS(=O)(=O)CC4S3)cc2)cc1 (configuration not stated),0,0,0,0.4,0,0,0,0
C[C@H](CO)N1C[C@H](C)[C@@H](CN(C)C(=O)c2ccccc2)OCc2cnnn2CCCC1=O,-,0,0,-,-,-,-,-
CCCC(=O)Nc1ccc(C(=O)NNC(=S)NC(=O)c2cccs2)cc1,0,0,0,0,-,-,-,-

# Assay outcomes deposited in PubChem BioAssay by several laboratories.
